DAX1 inh-1 = DAX1 (NR0B1) inhibitors, primary screen, cell-based, HEK293, Gal4-DAX1, luciferase luminescence | HEK293 Gal4-DAX1 luciferase reporter | inhibition, % at 6.75 µM | 0.99% of 340,000 active | AID 504766, 2011;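 active = inhibition above the mean over all tested compounds plus 3 SD, cut at about 4.2% in these data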;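 also: 0% = DAX1-transfected cells with DMSO and 100% = empty-vector control cells with DMSO; inhibition shows as a rise in luminescence from relieved DAX1 repression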
Target sequence (P51843 207-470 limits assumed): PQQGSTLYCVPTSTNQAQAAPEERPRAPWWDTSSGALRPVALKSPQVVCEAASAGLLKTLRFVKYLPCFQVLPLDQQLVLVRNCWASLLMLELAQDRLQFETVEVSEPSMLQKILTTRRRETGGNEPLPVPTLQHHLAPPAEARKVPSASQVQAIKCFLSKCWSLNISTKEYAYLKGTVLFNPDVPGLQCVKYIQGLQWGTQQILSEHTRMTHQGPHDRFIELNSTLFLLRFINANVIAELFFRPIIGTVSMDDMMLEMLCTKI
ssDAF-12 act = S. stercoralis DAF-12 nuclear receptor activators, primary screen, cell-based, luminescence, HEK293, GRIP1 co-expression, lit1-tk-luc. Nuclear hormone receptor DAF-12 (Strongyloides stercoralis). AID 652126, 2013. 1% of 370,000 active. HEK293 ssDAF-12/GRIP1 lit1-tk-luc reporter; % of 3 µM dafachronic acid response. activation, % at 6.8 µM;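 active = activation above the mean over all tested compounds plus 3 SD, cut at about 0.9% in these data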;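 also: 0% = DMSO-only wells and 100% = 3 µM delta7-dafachronic acid wells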
hcDAF-12 act = H. contortus DAF-12 nuclear receptor activators, primary screen, cell-based, luminescence, HEK293, lit1-tk-luc reporter. HEK293 hcDAF-12 lit1-tk-luc reporter; 0% DMSO, 100% Δ7-dafachronic acid. activation, % at 6.8 µM. 1.4% of 370,000 active. AID 652067, 2013;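 active = activation above the mean of all tested compounds plus 3 SD, cut at about 5.5% in these data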;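 also: 100% = response to 3 µM Δ7-dafachronic acid high control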
DAX1 inh-2 = DAX1 (NR0B1) inhibitors on StAR promoter, primary screen, cell-based, luminescence, SF-1 (NR5A1), full-length DAX-1 | 1.1% of 370,000 active | inhibition, % at 6.8 µM | AID 652010, 2013 | HEK293T StAR-luciferase reporter, SF-1/DAX-1 repression relief;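 active = inhibition above the mean over all tested compounds plus 3 SD, cut at about 3.6% in these data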;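 also: 0% = DAX-1 cells with DMSO and 100% = cells lacking DAX-1 with DMSO; higher inhibition means more luminescence from relief of DAX-1 repression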
SMARCA2 act = SMARCA2 (BRM) function activators, primary screen, cell-based, luminescence, high throughput | 1% of 370,000 active | MG213 cells, MMTV-luciferase reporter, dexamethasone, overnight | AID 652017, 2013 | activation, % at 9.1 µM; in the data active = activation above about 7.8%;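 also: 0% = vehicle wells and 100% = reference activator wells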
hgDAF12 agonist = H. glycines DAF-12 receptor agonists, primary screen, cell-based, luminescence, HEK293, GAL4 fusion, UAS-luciferase | Nuclear hormone receptor DAF-12 (Heterodera glycines), GAL4 fusion | HEK293 GAL4-hgDAF12 UAS-luciferase reporter, agonist luminescence; normalized to butyrate control | activation, % at 6.8 µM | 1.8% of 370,000 active | AID 687014, 2013;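 active = activation above a cutoff set at the mean of all screened compounds plus 3 SD, cut at about 10% in these data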;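 also: 0% = DMSO wells and 100% = sodium butyrate wells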
* hit, by the source's call; . = no result given. In the library only some 4.8% were active in any assay of this set; here they are far more common.

SMILES	DAX1 inh-1	ssDAF-12 act	hcDAF-12 act	DAX1 inh-2	SMARCA2 act	hgDAF12 agonist
COc1ccc(C(=O)NCc2ccc(OCCN(C)C)cc2)cc1OC	-0.4	-1.6	5.6*	0.8	-2.3	-3.6
Cc1cc(NC(=O)Nc2ccc(Cl)cc2)no1	4.8*	-1.1	2.0	0.6	-0.3	2.5
O=C(CC1CCCCC1)NCCOc1ccccc1	2.8	-2.0	-1.3	0.3	6.0	4.8
Cc1nn(C)c(C)c1N=Cc1c(O)ccc2ccccc12	2.5	-1.9	-0.1	-0.4	0.1	-0.5
Cc1ccccc1NC(=O)CC(=O)Nc1ccccc1C	2.0	-1.2	0.8	-0.3	0.1	-0.9
CCOc1cc(/C=N/NC(=O)COc2ccc(C)cc2)ccc1OC(=O)c1cccs1	-1.3	-1.3	-0.5	-1.1	-2.5	-0.4
CC1=CC(C)C2C(=O)N(O)C(=O)C2C1 (configuration not stated)	0.2	-1.5	-1.2	-0.3	-1.4	-1.6
OC1(c2cccc(C(F)(F)F)c2)CCN(CCN2CCCCC2)CC1	2.0	1.6*	0.0	0.1	-1.1	-0.2
CCN(CC)c1cc2c(c3c1ccn3C)C1CCC2O1 (configuration not stated)	.	0.9*	-2.3	-0.2	1.4	-2.3
COc1ccc(CCNC(=O)c2cccnc2Cl)cc1OC	6.3*	-0.7	1.7	0.8	7.6	0.8
CCOc1ccccc1NC(=O)c1ccc2nc[nH]c2c1	4.4*	-1.5	-2.0	-0.2	0.4	0.5
Cc1ccc(C)c(C(=O)Nc2nc3ccccc3[nH]2)c1	-0.2	-1.0	0.0	0.9	2.6	3.5
O=C(NCc1ccco1)c1ccccc1-c1ccccc1	-0.3	-1.3	-2.1	-0.6	0.0	-0.2
O=C(N/N=C/c1ccc[nH]1)c1ccc([N+](=O)[O-])cc1	0.5	0.0	3.3	-0.1	7.9*	3.4
OC(c1ccc(Cl)cc1)c1ncc(-c2cccc(C(F)(F)F)c2)[nH]1 (configuration not stated)	.	-1.6	-3.1	-0.4	0.8	-3.3
COCCNC(=O)/C(C#N)=C/c1ccc(OCc2ccccc2)cc1	-0.5	-0.6	-0.3	-0.5	4.5	1.9
CC(=O)Nc1ccc(NC(=O)C2CCCN2C(=O)Nc2cccc(F)c2)cc1 (configuration not stated)	-0.2	-1.1	-0.3	-0.1	-3.8	-1.3
C=CCc1ccc(OCCCCOc2ccc(C(=O)O)cc2)c(OC)c1	.	3.8*	-1.9	0.2	0.6	2.5
CCN(CC)CCCNC(=O)c1nn(-c2ccccc2OC)c(=O)c2ccccc12	0.5	-1.2	-1.4	0.3	1.8	1.9
CCN=c1scc(-c2ccccc2)n1/N=C/c1ccccn1	-3.9	.	.	.	.	.
CCc1ccc2nc3n[nH]c(N)c3cc2c1	1.2	-0.7	3.8	2.9	3.7	11.3*
S=C(NCCCN1CCOCC1)Nc1ccc(-c2nc3ccccc3[nH]2)cc1	0.5	-1.7	-1.9	-2.0	2.4	1.7
O=C(Cc1cnc2ncnn2c1)N1CCc2c([nH]c3ccccc23)C1c1ccccc1F (configuration not stated)	-1.1	1.7*	4.2	0.3	-0.6	-2.6
O=C(CSc1ccccc1)Nc1ccc2c(c1)OCO2	0.7	-0.6	1.0	1.2	3.8	12.6*
O=C(Nc1cc(C(F)(F)F)ccc1N1CCOCC1)c1cccs1	4.6*	-1.1	-0.7	-0.5	-1.1	0.8
SMILES	DAX1 inh-1	ssDAF-12 act	hcDAF-12 act	DAX1 inh-2	SMARCA2 act	hgDAF12 agonist
Cc1cccc(NC(=O)C2(c3ccc([N+](=O)[O-])cc3)CCCC2)c1	-2.0	-1.3	0.3	-1.3	-4.2	-2.2
Cc1ccc(S(=O)(=O)NCCC(=O)NCCc2ccccc2)cc1	0.2	-0.8	0.7	0.6	0.9	-0.8
NS(=O)(=O)c1ccc(NC(=O)c2ccc3c(c2)CCCC3)cc1	0.0	-0.1	-1.3	0.0	5.5	3.2
COC(=O)c1cc(=O)n(Cc2ccc(F)cc2)c(=Nc2ccccc2)s1	0.4	-1.3	-2.0	0.4	-4.3	-2.6
O=C(/C=C/c1ccc(OC2CSC2)cc1)c1ccc(Cl)cc1	2.5	-1.2	5.6*	-0.4	-2.9	1.9
CCOC1OC(=O)C(Cl)=C1Nc1cc(C)ccc1C (configuration not stated)	0.1	-0.6	0.0	-0.3	-7.0	-2.0
C=CCNC(=S)NNc1nc2c(c(=O)[nH]1)C1(CCCCC1)Cc1ccccc1-2	4.4*	-1.1	-0.6	0.7	1.1	1.8
COc1ccc(/C=C/C(=O)N2CCN(S(=O)(=O)c3ccccc3)CC2)cc1OC	-0.3	-2.2	-1.5	-0.8	0.1	-1.3
CC(C)CCSc1nc2ccccc2[nH]1	3.8	-0.9	1.5	1.7	5.0	13.0*
Cc1cccc(NC(=O)c2ccc3c(c2)OCCO3)c1C	-0.2	0.0	3.8	1.7	4.4	11.9*
NS(=O)(=O)c1ccc(NC(=O)COC(=O)/C=C/c2ccc([N+](=O)[O-])cc2)cc1	-1.4	3.0*	0.1	0.4	-0.9	-0.9
CCOc1ccccc1NC(=S)N1CCC(NC(=O)C(C)(C)C)CC1	5.0*	-0.9	0.5	-1.0	-0.4	2.6
Cn1nc2c3cc(F)ccc3n(Cc3ccc(F)cc3)cc-2c1=O	-0.9	-0.5	-1.8	0.1	-2.5	-0.4
CCCCN1C(=O)/C(=C2\SC(N3CCOCC3)=NC2=O)c2ccccc21	-0.4	-0.1	5.9*	-0.1	-1.1	1.9
O=C(NNC(=O)C1CC=CCC1)c1ccccc1Br (configuration not stated)	3.1	-0.9	-0.1	-0.2	0.8	1.4
c1ccc(-c2ccc(-c3nc(-c4ccncc4)no3)cc2)cc1	2.8	-1.0	1.6	2.7	3.0	7.4
Oc1ccc(Br)cc1CNc1cccc2cccnc12	-1.8	-1.5	1.3	-0.8	-1.2	-6.6
Cc1cc(NC(=O)CSc2ccc(-c3cccc([N+](=O)[O-])c3)nn2)no1	0.4	0.1	1.8	4.0*	-4.6	-1.7
COc1cc(OC)cc(C(=O)NCC(=O)OCC(=O)c2cc(OC)ccc2OC)c1	-1.0	-1.3	-0.7	1.1	0.4	-0.1

From PubChem BioAssay
